TRPML1 blocker – human mucolipin-1 channel inhibition. Q9GZU1. TRPML1-inducible cells, Ca2+ dye fluorescence, FDSS; stronger effect = lower value; inhibition of EC80 agonist-evoked calcium signal. activity change, negative = inhibition, % (test concentration not listed). hit rate 0.02% among 390,000. AID 624415; in the data active = activity change below about -50%; inconclusive = between about -30% and that limit;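 also: stimulus is agonist 54-4 at its EC80 concentration; % is scaled to controls: 0 for no effect and ±100 for the full control effect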
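TRPML1-DL cells, Tet-induced overnight (~16 h, 37 °C) at 1,500 cells/well, were loaded with Ca8 no-wash dye plus quencher for 45-90 min at room temperature. Compounds were pinned during FDSS kinetic reading; agonist 54-4 at EC80 (4 uM final) then added.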
TRPML1 ag – activates the human TRPML1 channel; Q9GZU1; activation, % (test concentration not listed); hit rate 0.12% among 410,000; TRPML1-expressing cells, Ca2+ dye fluorescence, FDSS; in the data active = activation above about 50%; inconclusive = mostly about 30% to 49%; also: 0% is about no effect
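TRPML1-DL cells, Tet-induced overnight (~16 h, 37 degrees C), loaded 45-90 min at room temperature with Ca8 no-wash calcium dye plus quencher. FDSS fluorescence: 10 s baseline, compound pin-transfer, 110 s agonist read, then EC80 54-4 (4uM final) and 110 s antagonist read.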
Glioma ERSR ind – ER stress response induction in glioma. AID 602332. hit rate 0.02% among 420,000. Potency, µM, without a hit: at the top dose activation, usual class: activators. U87-MG GRP78 promoter luciferase reporter, 16 h; active = well fitted activation curve with a large enough effect; inconclusive = small, poorly fitted or top-dose-only effect; inactive = no such curve, though single readings can be large or run the other way; also: potency is read from the fitted curve at half-maximal effect; series mostly up to about 76 µM; % of control where 0% means no effect; nearly all actives have a fitted effect of over 35% in size
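ERSR induction read as luciferase luminescence (Bright-Glo, 10 min at room temperature) in stably transfected human U87-MG glioma cells exposed to compounds for 16 h, using GRP78 as sensor.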
KCNH2 3.1 block – KCNH2 3.1 (human) potassium channel inhibition. activity change, % (tested at about 1.8 µM). hit rate 0.95% among 340,000. U2OS KCNH2 3.1, thallium flux FluxOr; stronger effect = lower value;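 active = maximum activity change below -70%; inconclusive = maximum activity change from -70% to -50%; inactive = maximum activity change above -50%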;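 also: thallium influx rate constant from kinetic fluorescence after stimulation buffer; % is scaled to controls: 0 for no effect and ±100 for the full control effect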
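Channel expression came from 3.1 mutant virus (1.77 x 10^8 /mL) applied to suspended U2OS cells for 4 h. Flux was tracked with FluxOr dye plus Red40 quencher, and kinetic rate constants normalized to controls.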
TSG101-PTAP inh – blocks PTAP/TSG101 interaction to inhibit HIV-1 budding | Q99816 | Potency, µM (titrated, usually from 115 µM), inactives show at the top dose activity change, negative = inhibition, actives largely listed as inhibitors | AID 493005 | 340,000 tested, under 10 active | Fluorescence polarization, FITC-PTAP peptide / Tsg101 binding; active = well fitted inhibition curve with a large enough effect in the main read-out, with a control signal flat, not every such curve was filed as active; inconclusive = small, poorly fitted or top-dose-only effect, or effect the other way, or a change in a side signal; inactive = no such curve, though single readings can be large or run the other way; also: potency is read from the fitted curve at half-maximal effect; % of control where 0% means no effect
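Tsg101 binding domain (10 uM final) was mixed with compound and a FITC-labeled PTAP peptide (50 nM final) in HEPES pH 7.5 buffer with NaCl, Tween 20, EDTA and TCEP; fluorescence polarization was read after 20 min at r.t.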
KCNH2 WT inh – blocks the wildtype human KCNH2 potassium channel; AID 720551; activity change, % at 1.84 µM; hit rate 0.37% among 340,000; Q12809; U2OS, BacMam KCNH2, thallium flux FluxOr; stronger effect = lower value;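 active = maximum activity change below -70%; inconclusive = maximum activity change between -70% and -50%; inactive = maximum activity change above -50%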; also: % is scaled to controls: 0 for no effect and ±100 for the full control effect
Target sequence (Q12809 whole entry, looked up): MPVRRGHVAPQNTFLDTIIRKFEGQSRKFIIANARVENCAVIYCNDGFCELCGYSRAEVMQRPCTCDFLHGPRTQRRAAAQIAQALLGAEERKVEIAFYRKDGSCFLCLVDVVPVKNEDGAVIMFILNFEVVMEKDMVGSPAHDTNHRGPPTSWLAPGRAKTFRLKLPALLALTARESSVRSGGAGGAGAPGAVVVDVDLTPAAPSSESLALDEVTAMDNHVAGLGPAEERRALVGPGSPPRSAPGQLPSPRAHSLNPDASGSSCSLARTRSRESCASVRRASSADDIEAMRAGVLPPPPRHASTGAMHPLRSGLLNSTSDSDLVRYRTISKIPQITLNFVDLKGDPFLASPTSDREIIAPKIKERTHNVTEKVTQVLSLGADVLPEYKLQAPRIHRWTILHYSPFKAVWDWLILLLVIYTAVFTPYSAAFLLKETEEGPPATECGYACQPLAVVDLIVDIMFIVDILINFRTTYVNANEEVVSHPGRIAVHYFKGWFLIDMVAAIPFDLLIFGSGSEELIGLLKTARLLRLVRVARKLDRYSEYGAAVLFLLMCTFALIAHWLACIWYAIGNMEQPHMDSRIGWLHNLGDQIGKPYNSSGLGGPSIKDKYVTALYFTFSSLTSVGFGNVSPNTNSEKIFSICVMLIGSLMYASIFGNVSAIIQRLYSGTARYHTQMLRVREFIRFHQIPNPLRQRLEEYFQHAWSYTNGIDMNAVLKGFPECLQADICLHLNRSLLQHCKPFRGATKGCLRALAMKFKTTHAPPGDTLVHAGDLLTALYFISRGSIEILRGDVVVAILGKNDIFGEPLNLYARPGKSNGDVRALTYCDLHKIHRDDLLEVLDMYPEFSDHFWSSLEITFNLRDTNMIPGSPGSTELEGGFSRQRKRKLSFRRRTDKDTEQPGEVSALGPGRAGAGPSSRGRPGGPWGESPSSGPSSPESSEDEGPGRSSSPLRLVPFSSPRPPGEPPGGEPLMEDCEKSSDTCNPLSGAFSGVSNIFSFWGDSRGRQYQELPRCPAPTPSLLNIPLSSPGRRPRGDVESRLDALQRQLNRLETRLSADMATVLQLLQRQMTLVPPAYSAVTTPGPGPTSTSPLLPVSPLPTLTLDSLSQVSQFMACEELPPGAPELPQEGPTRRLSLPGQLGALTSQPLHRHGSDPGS
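U2OS cells were transduced with wild-type KCNH2 virus (2.03 x 10^8 / mL) for 4 h at room temperature, then cultured overnight at 37 C. Thallium flux was read with FluxOr dye. Rate constants were normalized to DMSO controls.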
Active calls of the source: *; ? = inconclusive; / = no result given. Sampled rows, rich in hits. Any-hit rate of the full collection: about 1%.

SMILES	TRPML1 blocker	TRPML1 ag	Glioma ERSR ind	KCNH2 3.1 block	TSG101-PTAP inh	KCNH2 WT inh
COc1ccc(C2c3[nH]c4ccccc4c3CCN2Cc2cccn2-c2ncccn2)cc1C (stereo not drawn)	-3	0	0%	-79*	0%	?
CCN(CC)c1ccc2c(c1)oc(=O)c1c(Cl)cc(=O)oc12	-13	69*	-15%	0	?	-23
CCN(CC)c1ccc(/C=C2/C(=O)c3ccc(C(=O)O)cc3C2=O)cc1	-19	65*	11%	-3	?	-7
Cc1ccc2nc(CNC(=O)c3cc(NC(=O)c4ccccc4)cc4ncn(C5CCCC5)c34)cn2c1	/	/	2%	/	/	/
S=C1NCN(C2CCCCC2)CN1c1ccccc1	9	0	-3%	-96*	-3%	-3
Cc1cc(C)nc(/N=C(\N)Nc2ccc(OCCC(C)C)cc2)n1	-15	97*	10%	-82*	-1%	42
CCN(CC)c1ccc(C=C2C(=O)OC3(CCCCC3)OC2=O)cc1	16	0	0%	4	0%	-1
COc1cc(OC)cc(C(=O)Nc2ccc(Nc3ccccc3)cc2)c1	/	/	6%	-86*	1%	0
CC(C)CC(c1nnnn1Cc1cccs1)N1CCN(c2nc3ccccc3s2)CC1 (stereo not drawn)	-11	74*	-4%	2	-1%	14
Nc1nc(-c2ccc(F)cc2)cs1	23	0	-2%	3	-5%	1
CCn1c(O)c(/C=C/C=C/C=Nc2ccccc2)sc1=S	84	0	0%	-184*	0%	-226*
C=CC[C@H](CC(=O)N[C@H](CO)Cc1ccccc1)C(=O)N[C@@H](COC(=O)[C@@H](CC=C)Cc1ccc(F)cc1)Cc1c[nH]c2ccccc12	11	1	-6%	-80*	3%	-6
COCC1CCCN(Cc2ccc3c(c2)CN(C(=O)c2ccc(OC)nc2OC)CCO3)C1 (stereo not drawn)	/	/	-5%	/	/	/
CCCCCCCN(CC)CCCC(O)c1ccc(NS(C)(=O)=O)cc1 (stereo not drawn)	/	/	-4%	/	/	/
OC(CCCN1CCCCC1)(c1ccccc1)c1ccc(C(F)(F)F)cc1 (stereo not drawn)	-7	0	-4%	-73*	-10%	2
CSc1nsc(SC)c1NC(=O)Nc1ccccc1C	10	0	0%	-84*	-2%	-4
CCCOc1ccc(N2C(=O)CC(N3CCN(c4ccc([N+](=O)[O-])cc4)CC3)C2=O)cc1 (stereo not drawn)	12	-1	-2%	?	-4%	-16
COc1ccc2c(c1)OC(C)CN(CCNC(=O)c1csc(-c3cccs3)n1)C2 (stereo not drawn)	/	/	-3%	/	/	/
O=C(c1ccc(F)cc1)C1CCN(Cc2cn[nH]c2-c2ccc(F)cc2)CC1	-2	0	1%	-80*	-5%	-22
COc1ccc(OC)c(NC(=O)c2cccc(N3C(=O)C4C5C=CC(C6CC56)C4C3=O)c2)c1 (stereo not drawn)	18	2	-1%	-39	-9%	-167*
CCCOc1ccc(/C=C/c2[nH]c(=O)[nH]c(=O)c2[N+](=O)[O-])cc1OCC	-15	1	1%	-2	?	0
O=S1(=O)CCO[C@H]2CCCC[C@@H]2N1Cc1ccccc1	/	-1	-4%	/	/	/
COc1cc(N)c(Cl)cc1C(=O)OC(C)C(=O)Nc1cccc(S(=O)(=O)N2CCOCC2)c1 (stereo not drawn)	-5	0	0%	7	-2%	0
CN1CCC/C1=C/C=C1\SC(=S)NC1=O	-18	58*	0%	-3	?	-13
COc1ccc(C(=O)Nc2ccc(NC(=O)c3cccs3)cc2)cc1[N+](=O)[O-]	5	0	-3%	-1	-1%	3
SMILES	TRPML1 blocker	TRPML1 ag	Glioma ERSR ind	KCNH2 3.1 block	TSG101-PTAP inh	KCNH2 WT inh
Cc1c(C(=O)NCCC2CCCN2C)cnn1-c1nccc(-c2ccccc2F)n1 (stereo not drawn)	/	/	-3%	/	/	/
O=C(CCCc1ccccc1)Nc1ccnn1C1CCN(Cc2ccccc2)CC1	-8	1	-6%	-31	3%	4
COc1cc(OC)c(OC)cc1CN1CCCC(n2cc(C(=O)N3CCCCC3)nn2)C1 (stereo not drawn)	/	/	-4%	/	/	/
O=C(Nc1nc(-c2nc3ccccc3s2)cs1)C1COc2ccccc2O1 (stereo not drawn)	14	1	-2%	-83*	-5%	-6
COc1ccc(CC(=O)c2ccc(OC3OC(CO)C(O)C(O)C3O)cc2O)cc1 (stereo not drawn)	/	/	3%	17	-5%	-95*
CCOc1ccc(N2CC(O)(c3ccc(F)cc3)[N+]3=C2CCCC3)cc1 (stereo not drawn)	-4	-1	-4%	-104*	-1%	-49
Cc1ccc(CN2CCN(Cc3cccn3-c3nccs3)CC2CCO)cc1 (stereo not drawn)	1	0	2%	-88*	-3%	-27
CC(C)(C)OC(=O)N1CCC(c2c(C(=O)N3CCN(Cc4ccccc4)CC3)cnn2-c2cccc(Cl)c2)CC1	-26	92*	-4%	/	/	/
COCC1CCCN(c2nc(CN3CCN(C(=O)c4ccco4)CC3)nc3ccccc23)C1 (stereo not drawn)	/	/	-1%	/	/	/
CCCN(CCC)CC(O)COc1ccc2c(c1)OCO2 (stereo not drawn)	-2	1	0%	-5	0%	23
Cn1c(=O)c2sccc2n(Cc2ccccc2)c1=O	15	0	-6%	-73*	-1%	-1
COc1ccc(NC(=O)c2c(C(=O)Nc3ccccc3)sc3nc(C)cc(=O)n23)cc1	-20	0	-1%	/	/	/
COc1ccc(NC(=O)c2cc(Cl)ccc2NC(=O)c2ccco2)c(OC)c1	2	3	-4%	-70*	-12%	-82*
Cc1cc(C(=O)NCc2nc(-c3cccc(NC(=O)c4cc(C)oc4C)c3)oc2C)nc(C)n1	/	/	0%	/	/	/
O=C(NCC1CC1)Nc1ccc(Cl)cc1	-8	0	-1%	7	2%	3
CC(C)Sc1nc2ccccc2[nH]1	-7	0	2%	-110*	0%	12
O=C(NCCCn1ccnc1)/C(=C\c1ccc(Br)cc1)NC(=O)c1ccccc1	87	0	-3%	-104*	-2%	-125*
O=C(CN1CCCCCC1)N/N=C/c1ccc(Cl)c(Cl)c1	-5	0	0%	-75*	1%	-1
CCOc1cc(C(=S)N2CCCCC2)ccc1OS(=O)(=O)c1ccc(Br)cc1	75	1	-1%	-7	-11%	-6
CC(C)C(=O)Nc1c2c(nn1-c1ccc(F)cc1)CS(=O)(=O)C2	-30	0	-10%	-109*	-1%	-8
Fc1ccc(N2CCN(c3ccc4c(C(F)(F)F)cc(C(F)(F)F)nc4n3)CC2)cc1	-9	0	1%	-19	-6%	1
